Assay results published in PubChem BioAssay AID624491 (Broad Institute, 2012).
About 1,400 (78%) of roughly 1,800 compounds were called active. Inconclusive results (about 2%) are left out.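 The calls were made as follows: active = fitted curve crossing a set activation limit at or below the highest valid dose tested; inconclusive = flat fit at 30 to 70% activation, or poor fit; inactive = the rest, including signal decreases.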 So high a share suggests a set chosen from earlier hits. The list is a sample of the results. Measured potencies and affinities stand elsewhere.

assay: N-linked glycosylation inhibitors, luciferase reporter, dose response, D54 ERlucT cells, luminescence, cherry-picks (AID 624491); conditions: 24 h, 100% = twice neutral-control luminescence; series mostly up to 19.5 µM;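 also: signal gain reflects blocked N-linked glycosylation of a luciferase reporter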

Activation (NLG inhibition), inactive:
CCN(c1ccccc1)S(=O)(=O)c1ccc(N)c(OC)c1, c1ccc(CCNc2nc(-c3ccccn3)nc3ccccc23)cc1, COc1cccc(C2=NOC(C(=O)NCc3ccco3)C2)c1 (stereo not drawn), COc1ccc(C2=NOC(C(=O)NCc3ccco3)C2)cc1OC (stereo not drawn), COc1cc(CNc2ccc(O)cc2)cc(Br)c1OCc1ccccc1, COc1cc(C(=O)OC2CCCCC2=O)cc(OC)c1C (stereo not drawn), COc1cc(C(=O)OCC(=O)c2cc(C)n(C)c2C)cc(OC)c1OC, CN(C)CCCN(C(=O)c1ccc(S(=O)(=O)N2CCc3ccccc3C2)cc1)c1nc2ccc(F)cc2s1, Cc1ccc(S(=O)(=O)N2CCCCC2CCNC(=O)C(=O)NCc2ccco2)cc1 (stereo not drawn), O=C(CSc1ncnc2nc[nH]c12)c1ccc([N+](=O)[O-])cc1, CCOC(=O)/C=c1/s/c(=C\c2c(OC)ccc3ccccc23)c(=O)n1CC(=O)NCC1CCCO1 (stereo not drawn), CCOC(=O)c1[nH]c(C)c(C(=O)Nc2cccc(Cl)c2C)c1C, Cc1ccc2c(CNCc3ccccc3)cc(=O)oc2c1, CCOC(=O)n1c(=O)n(Cc2ccc(OC)cc2)c2ccccc21, FC(F)(F)c1nnc2c(Sc3ccc(Cl)cc3)nc3ccccc3n12, CC(=O)c1cccc(-c2ccnc3c2CC(C(=O)NCCc2ccccc2)O3)c1 (stereo not drawn), Cc1[nH]c2ccc(C(=O)OC(C)C(=O)NCc3ccccc3)cc2c1C (stereo not drawn), COc1ccc(-c2cc(-c3ccccc3)c(C#N)c(S(C)=O)n2)cc1 (stereo not drawn), C/C(CC(=O)NCc1ccc(Cl)cc1)=N\NC(=O)COc1ccc(C)cc1Br, CC1CN(C(=O)/C=C/c2ccc([N+](=O)[O-])s2)CC(C)O1 (stereo not drawn), CC(=O)N1N=C(c2ccccc2)OC1c1ccc([N+](=O)[O-])s1 (stereo not drawn), CCOC(=O)c1c(C)c(C(=O)Nc2ccc(N(C)C)cc2)c(C)n1CC, CC(Nc1nc(-c2cccnc2)nc2ccccc12)c1ccc(F)cc1 (stereo not drawn), Cc1ccc(Nc2nc(-c3cccnc3)nc3ccccc23)cc1, O=C1c2ccccc2C(=O)C12OC2c1ccc(Cl)cc1Cl (stereo not drawn), Cc1ccc2nc(SCC(=O)Nc3ccc4sc(C)nc4c3)c(C#N)cc2c1, CCCCCCCCCCn1c2c(c(=N)c3c1CCC3)CCC2, CCCn1c(=N)n(CC(=O)c2ccc([N+](=O)[O-])cc2)c2ccccc21, Cn1c(Cl)cnc1C1CC(=O)c2cc(Cl)ccc2O1 (stereo not drawn), COc1ccc(OC)c(/C=C/c2ccc3cccc(O)c3n2)c1, COc1ccc(NC(=O)c2cccc(Oc3ccccc3)c2)cn1, Cn1c(SCC(=O)c2ccccc2)ncc(C(=O)Nc2ccc(F)cc2)c1=O, Cn1c(SCC(=O)c2ccccc2)ncc(C(=O)Nc2ccccc2)c1=O, CCOc1ccc(Nc2nnc(SCc3nc4ccccc4c(=O)[nH]3)s2)cc1, CC1=Nc2cc(C(=O)NCC3CCCO3)ccc2Sc2ccc(Br)cc21 (stereo not drawn), CC1(C(=O)NCc2cccs2)Cc2c(-c3ccc(C(N)=O)cc3)ccnc2O1 (stereo not drawn), CC1(C(=O)NCc2ccccc2)Cc2c(-c3ccc(C(N)=O)cc3)ccnc2O1 (stereo not drawn), CC(=O)Nc1ccc(-c2ccnc3c2CC(C)(C(=O)NCc2ccco2)O3)cc1 (stereo not drawn), O=C(NCCN1C(=O)S/C(=C\c2cccc(Cl)c2Cl)C1=O)C1=COCCO1, CC[C@@H]1CC=C[C@H]2[C@H]1C(=O)N(Cc1ccccc1)[C@H]2c1ccoc1, c1ccc2[nH]c3cc4ncnc4cc3nc2c1, NS(=O)(=O)c1ccc(N=Nc2c(O)[nH]c3ccc(Br)cc23)cc1, COc1ccc(CN(C)c2ncnc3sccc23)c(OC)c1OC, CCc1ccccc1NC(=O)Cn1nnc(C(=O)NCc2cccs2)c1N, COc1ccc(C(=O)/C=C/c2ccccc2F)c(OC(=O)c2ccc([N+](=O)[O-])cc2)c1, O=C(NCc1ccc2c(c1)OCO2)c1cc([N+](=O)[O-])ccc1N1CCOCC1, CC1=C[C@@H](C)[C@@H](c2ccc(C(F)(F)F)cc2)OC1=O, O=C(COc1ccc2c(-c3ccccc3)cc(=O)oc2c1)N[C@@H](Cc1c[nH]c2ccc(O)cc12)C(=O)O, COc1ccc2c(c1)c1ccc3c(c1n2C)C(=O)C=CC3=O, COc1cc2c(cc1OC)C(c1ccccc1)N(C(=O)CCl)CC2 (stereo not drawn), COc1ccc(CC(=O)NCc2ccccc2)cc1, COc1ccc(NS(=O)(=O)c2cc(NC(=O)c3nn(C)c(=O)c4ccccc34)ccc2OC)cc1, COc1cc2nc(NC(=O)c3ccccc3)sc(=O)c2cc1OC, COc1ccc(C(=O)c2sc(Nc3ccccc3)nc2N)cc1OC, COc1ccccc1N(C)S(=O)(=O)c1ccc(C(=O)OCC(=O)N2CCC2)cc1, CC1CN(C(=O)c2cc(-c3ccc(Cl)s3)nc3ccccc23)CC(C)O1 (stereo not drawn), O=C(c1cc(-c2cccs2)nc2ccccc12)N1CCN(c2ccccc2)CC1, O=C(N/N=C/c1ccc2c(c1)OCO2)c1sc2cc(Cl)ccc2c1Cl, Oc1[nH]c(N=C2N=c3ccccc3=N2)c2ccccc12, COc1cc(/C=C2/C(=O)N(C)C(=S)N2C)ccc1OCc1cccc(F)c1, C(=N\Nc1nc2ccccc2[nH]1)/c1c[nH]c2ccccc12, CCOC(=O)N1CCN(C(=O)c2cccc(N3C(=O)NC4CC3(C)Oc3ccc(Cl)cc34)c2)CC1 (stereo not drawn), O=C(c1cccc([N+](=O)[O-])c1)N1CCN(c2cccc(Cl)c2)CC1, CCOc1ccc(C(=O)Nc2cc(-c3nc4ccccc4[nH]3)ccc2Cl)cc1[N+](=O)[O-], Cc1c(Cl)ccc2c(C(=O)Nc3cc(C(C)(C)C)on3)cc(-c3ccccn3)nc12, O=C1COc2ccc(C(=O)/C=C/c3ccccc3)cc2N1, COc1ccc(N2CC(C(=O)Nc3cc(C(F)(F)F)ccc3N3CCCC3)CC2=O)c(OC)c1 (stereo not drawn), O=C(Cc1ccc(Cl)cc1)Nc1ccccc1N1CCN(C(=O)c2ccccc2)CC1
